Most compounds without a hit are left out; they make up all but 7.9% or so of the library.
Lassa entry inh = inhibitors of Lassa virus binding or cell entry | Lassa virus pseudotype entry inhibition, cell reporter | Potency, µM (titrated, usually from 37.9 µM), usual class: inhibitors | hit rate 1.2% among 300,000; calls by dose curve; tested in HEK293 cells; further: nearly all actives have a fitted effect of over 50% in size
MARV entry inh = Marburg virus entry inhibition | Marburg virus pseudotyped entry inhibition, cell reporter | Potency, µM (titrated, usually from 37.8 µM), actives largely listed as inhibitors | hit rate 1.8% among 300,000 | AID 540276; calls by dose curve; tested in HEK293 cells
HCV inh = inhibitors of hepatitis C virus infection; hit rate 3.4% among 340,000; Huh7.5.1 HCVcc-Cre infection, luciferase reporter, 44 h; Potency, µM (highest dose often 41.8 µM), most hits filed as inhibitors; active means well fitted inhibition curve with a large enough effect; inconclusive means small, poorly fitted or top-dose-only effect, or another doubt; inactive means no such curve, though single readings can be large or run the other way
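Luciferase read-out (15 sec integration) after a 15 min room-temperature substrate step quantifies HCVcc-Cre infection. Cells, 1,000 per well, had compound added 4 h post-plating, then virus at ~0.5 moi, and were cultured 44 h.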
HCMV antiviral = human cytomegalovirus inhibition; HFF cells, HCMV-luciferase reporter, 72 h; hits give low values; activity change, negative = inhibition, % at 57.5 µM; hit rate 4.5% among 410,000; in the data active means activity change below about -60%; inconclusive means no clear call, values can overlap the other calls; inactive means above about -39%
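Steps: HFFs plated, 16 h 37C; compounds added; HCMV-luciferase added to MOI 1 PFU/cell; 72 h 37C; OneGlo reagent, 5 min room temperature; luminescence read, normalized to controls.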
FMDV inh = foot and mouth disease virus antiviral activity | FMDV antiviral cell-based qHTS | Potency, µM (highest dose often 57.9 µM), actives largely listed as inhibitors | hit rate 1.2% among 410,000 | AID 1159524; calls by dose curve; tested in HEK293T cells; further: read-out not given here; nearly all actives have a fitted effect of over 45% in size
Large screens that a line does not name were inactive; ! = not confirmed by another sample.

CC(Oc1ccc(Cl)cc1Cl)C(=O)N(C)c1ccccc1 (configuration not stated)	HCMV antiviral -67 (no result: Lassa entry inh, MARV entry inh)
Cc1cc2cc3c(cc2nc1SCC(=O)N1CCCC1)OCCO3	MARV entry inh inconclusive, HCMV antiviral -61
COC(=O)c1cc(NC(=O)c2cc(-c3ccc(OC)cc3)oc2C(F)(F)F)ccc1N1CCOCC1	HCV inh 7.1µM (no result: Lassa entry inh, MARV entry inh)
Nc1ccc2nc(-c3ccccc3)[nH]c2c1	HCV inh inconclusive
Oc1ccc(O)cc1	Lassa entry inh inconclusive, MARV entry inh 7.94µM! (no result: HCV inh, HCMV antiviral)
O=Cc1ccc(-c2c(-c3ccccc3)oc3c2C(OCCCCO)CCC3)o1 (configuration not stated)	none (no result: Lassa entry inh, MARV entry inh, HCV inh)
CCCOC(=O)c1ccc(NC(=O)C2CC(=O)N(c3ccc(C)cc3)C2)cc1 (configuration not stated)	none (no result: MARV entry inh, HCV inh)
Cc1[nH]nc(-c2ccc(OCc3cnn(-c4ccccc4)c3)cc2O)c1Oc1ccc(F)cc1	HCV inh inconclusive, HCMV antiviral -75.8
CCOC(=O)/C(C#N)=C1/C=C(C)NC(c2ccccc2O)=N1	Lassa entry inh inconclusive, MARV entry inh inconclusive, HCV inh inconclusive, HCMV antiviral -103, FMDV inh inconclusive
CC(C)N(C(=O)c1ccc2nc(-c3ccccc3)c(-c3ccccc3)nc2c1)C(C)C	Lassa entry inh inconclusive, HCV inh inconclusive
CCOC(=O)c1c(CN2CCCCC2)n(C)c2cc(Br)c(O)c(CN(C)C)c12	none (no result: Lassa entry inh, MARV entry inh, HCMV antiviral)
COC(=O)CN1C(=O)[C@@H]2[C@H](C1=O)[C@@H]1CC(C(=O)OC)=C[C@@H](C(=O)OC)[C@@H]3C1=C(C(=O)[C@@]3(C)NC(=O)c1ccccc1)[C@@H]2C	HCMV antiviral -66 (no result: Lassa entry inh, MARV entry inh)
CCOc1ccc2[nH]c3c(N4CCC5(CC4)OCCO5)ncnc3c2c1	Lassa entry inh inconclusive, MARV entry inh inconclusive, HCV inh inconclusive
O=C(CSc1nc2c([nH]c3ccccc32)c(=O)n1-c1ccccc1F)Nc1cccc(C(F)(F)F)c1	Lassa entry inh inconclusive, HCMV antiviral -62.4, FMDV inh inconclusive (no result: MARV entry inh, HCV inh)
Cc1ccc(NC(=S)NCCC(c2ccccc2)c2ccccc2)c(C)c1	Lassa entry inh inconclusive, MARV entry inh inconclusive, HCV inh 11.2µM, HCMV antiviral -62.2
CCn1ncc(C2=NOC(C(=O)Nc3cnn(C45CC6CC(CC(C6)C4)C5)c3)C2)c1C (configuration not stated)	Lassa entry inh inconclusive, HCMV antiviral -83, FMDV inh inconclusive
CC[C@H]1CN2CCc3cc(OC)c(OC)cc3C2C[C@@H]1C[C@H]1NCCc2cc(OC)c(OC)cc21 (some centres not stated)	HCV inh 0.32µM, HCMV antiviral -97 (no result: Lassa entry inh, MARV entry inh)
COc1ccc2c(c1)c(C(=O)O)c(C)n2-c1ccccc1	HCV inh inconclusive
COc1cccc(C(=O)c2ccccc2NC(C)=O)c1	none (no result: Lassa entry inh, MARV entry inh, HCV inh)
O=C(NCC(c1cccs1)N1CCOCC1)c1cn(-c2ccccc2)nc1-c1ccc(Cl)cc1 (configuration not stated)	MARV entry inh 10µM, HCV inh inconclusive (no result: HCMV antiviral)
O=C1CCc2cc(S(=O)(=O)Nc3ccccc3)cc3c2N1CC3	none
O=C(COc1ccc(Br)cc1Cl)NC1CCN(Cc2ccccc2)CC1	Lassa entry inh inconclusive, HCV inh 11µM
Nc1nc2c(s1)CCc1ccccc1-2	none (no result: Lassa entry inh, MARV entry inh)
COc1ccc(CN2CCC3(CCC(CNC(=O)c4ccnn4C)O3)CC2)c(C)c1C (configuration not stated)	none (no result: Lassa entry inh, MARV entry inh, HCV inh, HCMV antiviral)
CC(NC(=O)c1ccccc1F)c1nnc(SCC(=O)NC2CCCC2)n1C (configuration not stated)	HCMV antiviral -64
CCCCn1c(=O)c(-[n+]2ccccc2)c([O-])c2ccccc21	HCMV antiviral -61.6
Cn1c2ccccc2c(=O)c2c(=O)n(C3CCCCC3)c(-c3cccs3)nc21	HCV inh 10µM, HCMV antiviral inconclusive
O=C(CCn1nc(-c2ccccc2)c2ccccc2c1=O)NN1CCOCC1	MARV entry inh inconclusive, HCMV antiviral -70
COc1ccc(C(=O)Nc2ccccc2C(=O)N/N=C/c2cccc3ccccc23)cc1	Lassa entry inh inconclusive, MARV entry inh inconclusive, FMDV inh 0.316µM
N#Cc1cc2c(nc1SCC(=O)Nc1cc(Cl)ccc1Cl)C1CCN2CC1	Lassa entry inh inconclusive, HCV inh inconclusive, HCMV antiviral -88, FMDV inh inconclusive
CC1(C)N=C(N)N=C(N)N1c1ccccc1	Lassa entry inh inconclusive, MARV entry inh inconclusive, HCV inh inconclusive
O=C(COc1ccccc1Cl)NCC(c1cccs1)N1CCOCC1 (configuration not stated)	HCV inh inconclusive, HCMV antiviral inconclusive
Oc1ccc(CCNc2ncnc3ccc(Cl)cc23)cc1	HCV inh 3.16µM, HCMV antiviral -98.0, FMDV inh 10µM (no result: Lassa entry inh, MARV entry inh)
O=C([C@@H]1CC=C[C@@H]2CCN(C3CCCCC3)C(=O)[C@@H]21)N1CCN(c2ccccc2)CC1	none (no result: Lassa entry inh, MARV entry inh)
Cc1ccc(-n2c(SCC(=O)N3CC(=O)Nc4ccccc43)nc3ccccc3c2=O)cc1C	HCV inh inconclusive, HCMV antiviral -80, FMDV inh inconclusive (no result: Lassa entry inh)
C[C@@H]1O[C@@H](O[C@H]2C[C@@H](O)[C@]3(CO)[C@@H]4C(CC[C@]3(O)C2)[C@@]2(O)CC[C@H]([C@@H]3COC(=O)C3)[C@@]2(C)C[C@H]4O)[C@H](O)[C@H](O)[C@H]1O (some centres not stated)	Lassa entry inh 2.3µM, MARV entry inh 0.82µM (no result: HCV inh, HCMV antiviral, FMDV inh)
Cc1ccc(C(=O)NCCc2nnc3n2CCN(C(=O)c2ccnc(Cl)c2)CC3)cc1	none (no result: Lassa entry inh, MARV entry inh, HCV inh, HCMV antiviral)
Cc1cc(/C=C2/C(=O)NN(c3ccccc3)C2=O)c(C)n1-c1ccc(O)cc1	Lassa entry inh inconclusive, MARV entry inh 7.1µM, HCV inh inconclusive, HCMV antiviral -86, FMDV inh 18µM
COc1ccc2c(c1)C13CCCCC1C(C2)N(C)CC3 (configuration not stated)	Lassa entry inh inconclusive, MARV entry inh 11µM (no result: HCV inh, HCMV antiviral, FMDV inh)
Clc1ccc(-c2csc(=Nc3cccnc3)n2CCCn2ccnc2)cc1Cl	Lassa entry inh inconclusive, MARV entry inh inconclusive, HCV inh 11.2µM, HCMV antiviral -93.6, FMDV inh 31.6µM
O=C1/C(=C/c2ccc(O)c([N+](=O)[O-])c2)SC(=S)N1Cc1ccccc1	HCMV antiviral -60.9, FMDV inh inconclusive
Cc1ccc(OCC(=O)N(C)CC(=O)Nc2ccc(F)cc2)c([N+](=O)[O-])n1	none
Cn1nnnc1Sc1ncnc2scc(Br)c12	HCMV antiviral -97, FMDV inh 22µM (no result: Lassa entry inh, MARV entry inh, HCV inh)
O=C(C1CCCCC1)N1C[C@H](n2cc(-c3ccc(F)cc3)nn2)[C@H](O)C[C@@H]1c1ccc(Cl)cc1	MARV entry inh 3.53µM (no result: Lassa entry inh, HCV inh, HCMV antiviral, FMDV inh)
CN1CC[C@@]2(CCN3CCc4c(oc5ccccc45)[C@@H]3C2)N(C)C1=O	none (no result: Lassa entry inh, HCV inh, HCMV antiviral, FMDV inh)
O=C(c1ccc(S(=O)(=O)Nc2ccc(F)cc2)cc1)N1CCN(C(=O)c2ccco2)CC1	MARV entry inh inconclusive, HCMV antiviral -69
COc1ccc(CC(=O)Nc2cc3oc4ccccc4c3cc2OC)cc1	HCV inh 4.5µM

From PubChem
